Holding throughout (test): DAPPL (digital affinity profiling via proximity ligation, sequencing); 10 mM Tris-HCl pH 7.5, 50 mM NaCl, 1 mM DTT, 4% glycerol, room temperature, 30 min; GST-TFs on glutathione beads, 16-mer random dsDNA library, 0.1% formaldehyde crosslink after washing; high values mean tight binding
Assay [1] concerns the target T1, FLI1 (Homo sapiens, UniProt Q01543 1-452).
T1 sequence: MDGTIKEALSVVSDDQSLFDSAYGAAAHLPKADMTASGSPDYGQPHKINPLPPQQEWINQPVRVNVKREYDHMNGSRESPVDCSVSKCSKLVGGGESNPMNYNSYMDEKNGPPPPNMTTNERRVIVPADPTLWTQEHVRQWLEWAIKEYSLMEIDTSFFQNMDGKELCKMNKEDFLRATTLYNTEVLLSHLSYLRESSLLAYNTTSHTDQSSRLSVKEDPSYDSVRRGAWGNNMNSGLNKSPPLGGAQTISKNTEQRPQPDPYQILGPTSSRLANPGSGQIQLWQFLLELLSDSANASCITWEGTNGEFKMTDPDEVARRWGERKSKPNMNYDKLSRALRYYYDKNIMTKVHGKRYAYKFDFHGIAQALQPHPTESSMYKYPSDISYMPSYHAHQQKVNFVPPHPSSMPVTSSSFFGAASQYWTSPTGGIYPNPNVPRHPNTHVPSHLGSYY
To be noted: protein: recombinant; tags: N-terminal GST; dsDNA, one strand shown. The procedure, abridged:
(§1)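 The binding signal reported is, for every hexamer, its read frequency for a factor over its read frequency for the tag-only sample. Reads came from pools of yeast-expressed, GST-fused human transcription factors on glutathione beads, barcoded with DNA and mixed with that sample, which were incubated with 200 nmole of a random double-stranded 16-mer DNA library in Tris/NaCl/DTT/glycerol buffer at room temperature for 30 min. After washing, the pools were crosslinked with 0.1% formaldehyde, proximity-ligated with BsaI/T4 ligase for 1 h at 37 °C, PCR-amplified and sequenced on an Illumina NextSeq500.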

Assay [2] has as its target T2, ELK1 (Homo sapiens, UniProt P19419 1-428).
T2 sequence: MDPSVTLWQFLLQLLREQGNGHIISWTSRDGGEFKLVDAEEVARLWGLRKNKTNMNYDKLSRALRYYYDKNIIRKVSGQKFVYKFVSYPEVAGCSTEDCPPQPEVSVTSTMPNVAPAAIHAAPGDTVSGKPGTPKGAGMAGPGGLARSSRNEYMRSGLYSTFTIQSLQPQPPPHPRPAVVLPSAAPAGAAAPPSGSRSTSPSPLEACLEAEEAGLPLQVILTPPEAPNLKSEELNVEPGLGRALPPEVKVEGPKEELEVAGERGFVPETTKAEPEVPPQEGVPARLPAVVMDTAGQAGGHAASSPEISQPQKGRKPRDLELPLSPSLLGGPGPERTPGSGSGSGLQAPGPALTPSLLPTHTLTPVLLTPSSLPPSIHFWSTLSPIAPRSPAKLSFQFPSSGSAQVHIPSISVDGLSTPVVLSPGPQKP
The following applies: protein: recombinant; tags: N-terminal GST; dsDNA, one strand shown. The method, boiled down:
as §1

Assay [3] deals with T3, GABPA (Homo sapiens, UniProt Q06546 1-454).
T3 sequence: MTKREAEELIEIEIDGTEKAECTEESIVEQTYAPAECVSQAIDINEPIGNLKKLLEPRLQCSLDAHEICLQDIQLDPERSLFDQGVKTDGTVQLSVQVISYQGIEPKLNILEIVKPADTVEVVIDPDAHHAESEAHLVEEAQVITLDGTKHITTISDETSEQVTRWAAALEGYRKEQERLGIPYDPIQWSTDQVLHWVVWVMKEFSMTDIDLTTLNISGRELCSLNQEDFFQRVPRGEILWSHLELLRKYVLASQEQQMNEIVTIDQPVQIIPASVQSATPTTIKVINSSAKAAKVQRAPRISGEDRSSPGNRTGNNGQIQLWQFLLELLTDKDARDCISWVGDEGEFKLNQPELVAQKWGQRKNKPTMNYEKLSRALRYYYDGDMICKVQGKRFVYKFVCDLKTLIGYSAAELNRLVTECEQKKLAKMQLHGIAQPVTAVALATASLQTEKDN
The following applies: protein: recombinant; tags: N-terminal GST; dsDNA, one strand shown. The method, boiled down:
as §1

The target of assay [4] is T4, ERG (Homo sapiens, UniProt P11308 1-479).
T4 sequence: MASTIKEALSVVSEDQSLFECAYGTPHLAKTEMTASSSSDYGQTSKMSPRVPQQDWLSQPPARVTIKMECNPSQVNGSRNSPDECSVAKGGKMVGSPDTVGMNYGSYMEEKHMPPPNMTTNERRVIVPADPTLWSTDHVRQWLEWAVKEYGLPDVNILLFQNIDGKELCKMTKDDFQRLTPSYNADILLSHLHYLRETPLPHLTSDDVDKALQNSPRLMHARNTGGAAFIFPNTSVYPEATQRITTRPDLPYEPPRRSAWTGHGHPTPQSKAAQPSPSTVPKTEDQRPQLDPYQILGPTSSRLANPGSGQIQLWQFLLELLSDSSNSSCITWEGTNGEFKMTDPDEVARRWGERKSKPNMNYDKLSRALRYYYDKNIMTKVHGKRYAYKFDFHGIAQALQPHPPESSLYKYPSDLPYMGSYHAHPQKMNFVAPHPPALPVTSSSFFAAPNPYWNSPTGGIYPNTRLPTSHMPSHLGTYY
The following applies: protein: recombinant; tags: N-terminal GST; dsDNA, one strand shown. The procedure, abridged: as §1

The target of assay [5] is ELF1 (Homo sapiens, UniProt P32519 1-619). To be noted: protein: recombinant; tags: N-terminal GST; dsDNA, one strand shown. The procedure, abridged: as §1
Sequence of ELF1 (P32519 whole entry): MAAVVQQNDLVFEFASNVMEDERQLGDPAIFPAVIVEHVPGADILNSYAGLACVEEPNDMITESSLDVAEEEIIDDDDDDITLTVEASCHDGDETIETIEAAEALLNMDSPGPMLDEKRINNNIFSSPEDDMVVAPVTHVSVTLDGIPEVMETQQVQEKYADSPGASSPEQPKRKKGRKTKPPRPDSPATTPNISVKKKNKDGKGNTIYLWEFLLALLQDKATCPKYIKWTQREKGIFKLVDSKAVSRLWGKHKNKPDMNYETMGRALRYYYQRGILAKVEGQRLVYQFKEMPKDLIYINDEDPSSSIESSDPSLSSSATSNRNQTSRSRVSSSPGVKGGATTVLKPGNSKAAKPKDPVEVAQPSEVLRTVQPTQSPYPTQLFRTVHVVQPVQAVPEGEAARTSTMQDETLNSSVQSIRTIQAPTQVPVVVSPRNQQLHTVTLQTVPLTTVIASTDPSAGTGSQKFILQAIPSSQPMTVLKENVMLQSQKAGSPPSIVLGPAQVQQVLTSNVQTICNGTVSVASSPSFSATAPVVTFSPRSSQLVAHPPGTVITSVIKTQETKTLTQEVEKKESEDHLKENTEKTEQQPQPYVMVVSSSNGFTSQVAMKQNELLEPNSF
The target of assay [6] is T5, EHF (Homo sapiens, UniProt Q9NZC4 1-300).
T5 sequence: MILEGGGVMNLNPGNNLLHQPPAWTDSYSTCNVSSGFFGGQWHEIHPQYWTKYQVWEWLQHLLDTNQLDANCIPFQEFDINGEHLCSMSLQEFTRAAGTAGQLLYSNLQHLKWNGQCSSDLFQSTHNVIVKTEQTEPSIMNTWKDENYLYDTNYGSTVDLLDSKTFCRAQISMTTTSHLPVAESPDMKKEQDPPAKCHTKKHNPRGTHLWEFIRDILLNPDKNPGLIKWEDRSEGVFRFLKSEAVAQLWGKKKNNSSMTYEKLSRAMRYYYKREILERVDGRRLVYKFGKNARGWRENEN
To be noted: protein: recombinant; tags: N-terminal GST; dsDNA, one strand shown. The procedure, abridged: as §1

For assay [7], the target named is SPI1 (Homo sapiens, UniProt P17947 1-270). To be noted: protein: recombinant; tags: N-terminal GST; dsDNA, one strand shown. The procedure, abridged:
as §1

Assay [8] has as its target SPIB (Homo sapiens, UniProt Q01892 1-262). To be noted: protein: recombinant; tags: N-terminal GST; dsDNA, one strand shown. The method, boiled down:
as §1

In assay [9] the target is T6, ELK3 (Homo sapiens, UniProt P41970 1-407).
T6 sequence: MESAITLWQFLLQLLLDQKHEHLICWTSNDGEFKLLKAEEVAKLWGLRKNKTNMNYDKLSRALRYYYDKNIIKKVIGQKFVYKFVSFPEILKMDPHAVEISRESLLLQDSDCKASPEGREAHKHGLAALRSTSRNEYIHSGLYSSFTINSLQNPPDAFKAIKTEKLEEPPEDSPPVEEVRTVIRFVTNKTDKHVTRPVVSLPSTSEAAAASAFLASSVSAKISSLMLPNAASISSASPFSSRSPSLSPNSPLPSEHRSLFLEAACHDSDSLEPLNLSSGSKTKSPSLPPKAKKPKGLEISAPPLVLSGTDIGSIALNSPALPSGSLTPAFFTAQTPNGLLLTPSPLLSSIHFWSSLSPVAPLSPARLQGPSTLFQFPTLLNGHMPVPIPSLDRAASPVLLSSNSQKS
The following applies: protein: recombinant; tags: N-terminal GST; dsDNA, one strand shown. The procedure, abridged: as §1

Assay [10] has as its target T7, FEV (Homo sapiens, UniProt Q99581 1-238).
T7 sequence: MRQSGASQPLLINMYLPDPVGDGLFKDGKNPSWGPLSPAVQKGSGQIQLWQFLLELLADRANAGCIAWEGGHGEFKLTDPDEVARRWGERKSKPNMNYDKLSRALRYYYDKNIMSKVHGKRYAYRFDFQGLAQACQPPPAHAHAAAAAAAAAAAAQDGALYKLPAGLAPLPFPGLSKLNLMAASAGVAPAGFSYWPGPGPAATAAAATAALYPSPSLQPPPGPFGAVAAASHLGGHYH
To be noted: protein: recombinant; tags: N-terminal GST; dsDNA, one strand shown. The method, boiled down:
as §1

Assay [11] concerns the target ETV5 (Homo sapiens, UniProt P41161 1-510). To be noted: protein: recombinant; tags: N-terminal GST; dsDNA, one strand shown. The method, boiled down:
as §1

The target of assay [12] is HSF1 (Homo sapiens, UniProt Q00613 1-529). The following applies: protein: recombinant; tags: N-terminal GST; chain copies: 3; dsDNA, one strand shown. The method, boiled down:
as §1

The target in assay [13] is T8, SPIC (Homo sapiens, UniProt Q8N5J4 1-248).
T8 sequence: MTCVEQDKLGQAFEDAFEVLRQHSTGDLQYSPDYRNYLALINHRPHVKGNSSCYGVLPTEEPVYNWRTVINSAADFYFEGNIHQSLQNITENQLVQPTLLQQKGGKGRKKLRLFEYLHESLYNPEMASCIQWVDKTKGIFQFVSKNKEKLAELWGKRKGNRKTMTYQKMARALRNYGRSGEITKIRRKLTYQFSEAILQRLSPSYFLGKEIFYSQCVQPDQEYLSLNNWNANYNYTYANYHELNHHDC
To be noted: protein: recombinant; tags: N-terminal GST; dsDNA, one strand shown. The method, boiled down: as §1

In assay [14] the target is ELF4 (Homo sapiens, UniProt Q99607 1-663). To be noted: protein: recombinant; tags: N-terminal GST; dsDNA, one strand shown. The procedure, abridged:
as §1

In assay [15] the target is T9, ELK4 (Homo sapiens, UniProt P28324-2 1-405).
T9 sequence: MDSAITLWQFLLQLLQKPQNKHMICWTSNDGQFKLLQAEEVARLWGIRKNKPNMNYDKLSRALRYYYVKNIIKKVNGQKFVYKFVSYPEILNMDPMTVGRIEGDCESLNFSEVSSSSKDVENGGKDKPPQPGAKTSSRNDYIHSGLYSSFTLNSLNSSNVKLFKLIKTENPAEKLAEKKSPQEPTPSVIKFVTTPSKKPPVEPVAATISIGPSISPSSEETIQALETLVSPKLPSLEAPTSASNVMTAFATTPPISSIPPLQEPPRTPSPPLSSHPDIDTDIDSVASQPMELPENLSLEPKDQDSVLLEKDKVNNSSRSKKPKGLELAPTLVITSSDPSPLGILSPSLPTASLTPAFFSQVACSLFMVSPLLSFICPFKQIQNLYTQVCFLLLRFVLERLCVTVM
The following applies: protein: recombinant; tags: N-terminal GST; dsDNA, one strand shown. The method, boiled down: as §1

Assay [16] has as its target T10, ETV2 (Homo sapiens, UniProt O00321 1-342).
T10 sequence: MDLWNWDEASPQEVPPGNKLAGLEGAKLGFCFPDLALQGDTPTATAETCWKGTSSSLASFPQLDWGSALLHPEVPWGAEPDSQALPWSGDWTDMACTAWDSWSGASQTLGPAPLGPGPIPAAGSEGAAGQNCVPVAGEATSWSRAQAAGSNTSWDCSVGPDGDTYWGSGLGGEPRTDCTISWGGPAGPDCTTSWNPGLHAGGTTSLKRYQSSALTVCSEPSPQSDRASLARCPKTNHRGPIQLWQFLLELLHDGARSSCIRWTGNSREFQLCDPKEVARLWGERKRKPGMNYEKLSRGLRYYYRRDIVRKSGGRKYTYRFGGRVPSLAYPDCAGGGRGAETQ
The following applies: protein: recombinant; tags: N-terminal GST; dsDNA, one strand shown. The method, boiled down:
as §1

In assay [17] the target is T11, ELF3 (Homo sapiens, UniProt P78545 1-371).
T11 sequence: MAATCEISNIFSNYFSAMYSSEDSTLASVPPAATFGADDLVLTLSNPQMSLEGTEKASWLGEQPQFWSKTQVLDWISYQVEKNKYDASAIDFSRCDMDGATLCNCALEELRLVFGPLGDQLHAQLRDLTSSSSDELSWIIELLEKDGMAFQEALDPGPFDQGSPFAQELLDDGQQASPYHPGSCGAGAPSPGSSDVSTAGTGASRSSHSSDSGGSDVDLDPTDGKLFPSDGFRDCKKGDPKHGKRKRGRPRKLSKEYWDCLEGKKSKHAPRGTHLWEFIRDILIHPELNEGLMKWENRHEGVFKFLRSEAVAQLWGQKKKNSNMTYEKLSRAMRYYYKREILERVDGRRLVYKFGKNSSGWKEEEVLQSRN
To be noted: protein: recombinant; tags: N-terminal GST; dsDNA, one strand shown. The method, boiled down: as §1

Assay [18] concerns the target CRX (Homo sapiens, UniProt O43186 1-299). To be noted: protein: recombinant; tags: N-terminal GST; dsDNA, one strand shown. The procedure, abridged:
as §1

The target of assay [19] is ETV1 (Homo sapiens, UniProt P50549 1-477). The following applies: protein: recombinant; tags: N-terminal GST; dsDNA, one strand shown. The method, boiled down:
as §1

Sequence of ETV5 (P41161 whole entry): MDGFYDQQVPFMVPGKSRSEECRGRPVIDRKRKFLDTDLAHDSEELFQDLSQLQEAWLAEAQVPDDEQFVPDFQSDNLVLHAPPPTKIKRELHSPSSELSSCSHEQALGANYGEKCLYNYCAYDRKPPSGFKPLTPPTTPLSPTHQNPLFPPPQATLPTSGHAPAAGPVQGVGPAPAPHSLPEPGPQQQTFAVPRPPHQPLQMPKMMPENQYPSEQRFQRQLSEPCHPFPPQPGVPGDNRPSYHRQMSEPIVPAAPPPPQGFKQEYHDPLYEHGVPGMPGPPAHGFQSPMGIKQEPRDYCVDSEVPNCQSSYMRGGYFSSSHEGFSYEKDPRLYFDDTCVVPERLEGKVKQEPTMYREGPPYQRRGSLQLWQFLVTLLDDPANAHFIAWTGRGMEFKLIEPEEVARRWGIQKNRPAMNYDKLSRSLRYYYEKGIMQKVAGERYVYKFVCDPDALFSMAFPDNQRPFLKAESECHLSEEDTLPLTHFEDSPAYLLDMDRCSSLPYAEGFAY
Sequence of ETV1 (P50549 whole entry): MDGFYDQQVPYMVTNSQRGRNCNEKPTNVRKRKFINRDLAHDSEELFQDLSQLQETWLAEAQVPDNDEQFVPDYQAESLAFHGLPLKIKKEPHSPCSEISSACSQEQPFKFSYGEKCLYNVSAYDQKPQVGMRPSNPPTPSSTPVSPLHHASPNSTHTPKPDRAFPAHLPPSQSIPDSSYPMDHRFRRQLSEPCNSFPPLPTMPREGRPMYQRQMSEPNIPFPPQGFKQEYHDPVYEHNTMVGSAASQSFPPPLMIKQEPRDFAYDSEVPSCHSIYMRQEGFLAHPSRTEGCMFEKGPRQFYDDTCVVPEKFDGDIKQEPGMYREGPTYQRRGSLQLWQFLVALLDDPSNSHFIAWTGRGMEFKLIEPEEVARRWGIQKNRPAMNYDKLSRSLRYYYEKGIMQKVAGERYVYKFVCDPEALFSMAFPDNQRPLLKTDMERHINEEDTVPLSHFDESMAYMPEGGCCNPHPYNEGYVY
Sequence of ELF4 (Q99607 whole entry): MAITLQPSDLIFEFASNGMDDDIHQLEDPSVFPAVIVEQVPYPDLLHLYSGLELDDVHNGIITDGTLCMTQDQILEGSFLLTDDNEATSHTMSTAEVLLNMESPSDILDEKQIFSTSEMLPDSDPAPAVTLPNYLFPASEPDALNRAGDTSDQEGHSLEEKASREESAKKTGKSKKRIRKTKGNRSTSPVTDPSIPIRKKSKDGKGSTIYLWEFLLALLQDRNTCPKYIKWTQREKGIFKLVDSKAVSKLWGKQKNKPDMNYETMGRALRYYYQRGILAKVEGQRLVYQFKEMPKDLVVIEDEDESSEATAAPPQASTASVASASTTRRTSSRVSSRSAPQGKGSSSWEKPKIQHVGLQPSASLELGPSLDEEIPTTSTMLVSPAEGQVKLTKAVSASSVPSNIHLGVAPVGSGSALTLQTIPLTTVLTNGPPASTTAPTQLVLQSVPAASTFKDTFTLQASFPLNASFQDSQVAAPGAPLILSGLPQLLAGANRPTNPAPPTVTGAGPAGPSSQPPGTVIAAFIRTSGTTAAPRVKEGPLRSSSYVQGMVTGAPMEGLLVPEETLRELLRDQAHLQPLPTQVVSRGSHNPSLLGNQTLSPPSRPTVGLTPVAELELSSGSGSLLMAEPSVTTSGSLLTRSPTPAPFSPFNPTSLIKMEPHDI
Sequence of HSF1 (Q00613 whole entry): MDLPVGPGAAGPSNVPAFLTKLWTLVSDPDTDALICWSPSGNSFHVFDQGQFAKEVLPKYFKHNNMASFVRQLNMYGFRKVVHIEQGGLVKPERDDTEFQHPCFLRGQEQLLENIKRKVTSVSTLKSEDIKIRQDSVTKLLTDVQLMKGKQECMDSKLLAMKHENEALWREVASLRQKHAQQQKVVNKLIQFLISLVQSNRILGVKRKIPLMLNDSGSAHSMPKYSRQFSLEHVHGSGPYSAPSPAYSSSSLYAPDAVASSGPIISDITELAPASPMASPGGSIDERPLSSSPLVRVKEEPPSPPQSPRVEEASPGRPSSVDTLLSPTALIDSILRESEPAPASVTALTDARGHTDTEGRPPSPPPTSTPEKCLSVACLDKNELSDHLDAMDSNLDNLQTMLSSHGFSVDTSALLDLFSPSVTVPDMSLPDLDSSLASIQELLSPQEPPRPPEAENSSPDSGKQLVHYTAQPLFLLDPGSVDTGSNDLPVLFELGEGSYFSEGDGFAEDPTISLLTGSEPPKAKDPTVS
Sequence of CRX (O43186 whole entry): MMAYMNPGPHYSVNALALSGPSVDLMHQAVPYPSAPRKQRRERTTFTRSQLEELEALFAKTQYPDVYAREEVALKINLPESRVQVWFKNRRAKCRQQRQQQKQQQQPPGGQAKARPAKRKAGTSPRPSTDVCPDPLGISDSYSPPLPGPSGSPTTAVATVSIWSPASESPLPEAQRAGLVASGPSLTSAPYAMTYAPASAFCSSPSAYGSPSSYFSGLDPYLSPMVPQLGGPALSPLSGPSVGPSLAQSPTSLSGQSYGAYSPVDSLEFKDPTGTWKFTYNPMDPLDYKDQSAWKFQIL
Sequence of SPIB (Q01892 whole entry): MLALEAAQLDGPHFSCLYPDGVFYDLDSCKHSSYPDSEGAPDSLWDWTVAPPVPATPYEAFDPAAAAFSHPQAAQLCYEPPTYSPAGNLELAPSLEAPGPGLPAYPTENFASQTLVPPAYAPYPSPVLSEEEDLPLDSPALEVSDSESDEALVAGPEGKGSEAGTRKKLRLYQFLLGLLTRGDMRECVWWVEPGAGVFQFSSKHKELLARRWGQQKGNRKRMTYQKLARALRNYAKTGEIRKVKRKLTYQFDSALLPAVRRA

For the sequence TGTCCT, the binding signal in [1] was 1.37 fold enrichment (6-mer frequency, TF over GST control); in assay [2], 1.38 fold enrichment (6-mer frequency, TF over GST control); in assay [3] it was 1.58 fold enrichment (6-mer frequency, TF over GST control); in [4] it was 1.38 fold enrichment (6-mer frequency, TF over GST control); in [5] it was 1.5 fold enrichment (6-mer frequency, TF over GST control); in assay [6], 1.52 fold enrichment (6-mer frequency, TF over GST control). Also, the binding signal in assay [7] is 1.44 fold enrichment (6-mer frequency, TF over GST control); in [8], 1.54 fold enrichment (6-mer frequency, TF over GST control); in [9], 1.41 fold enrichment (6-mer frequency, TF over GST control); in assay [10] it was 1.45 fold enrichment (6-mer frequency, TF over GST control); in assay [11] it was 1.56 fold enrichment (6-mer frequency, TF over GST control); in [12], 1.06 fold enrichment (6-mer frequency, TF over GST control). The binding signal in assay [13] is 1.53 fold enrichment (6-mer frequency, TF over GST control); in [14] it was 1.4 fold enrichment (6-mer frequency, TF over GST control); in assay [15], 1.28 fold enrichment (6-mer frequency, TF over GST control); in assay [16], 1.67 fold enrichment (6-mer frequency, TF over GST control); in assay [17] it was 1.46 fold enrichment (6-mer frequency, TF over GST control); in [18], 1.12 fold enrichment (6-mer frequency, TF over GST control). Further, the binding signal in [19] is 1.55 fold enrichment (6-mer frequency, TF over GST control).

The record behind these values is article PMC7862700, “An all-to-all approach to the identification of sequence-specific readers for epigenetic DNA modifications on cytosine”.
